PubChem BioAssay AID1159580 (chemical genetic matrix, 2015)
Out of some 5,500 compounds screened, about 2,000 (36%) were called active. Not shown: some 18% with an inconclusive outcome. Cut-off read from the data, not from the text of the source: active = normalized growth mostly below about 0.91 (no sharp cut-off); inconclusive = no clear call, values can overlap the other calls; inactive = mostly above about 0.92. This is one part of the list.

Assay: chemical genetic growth profiling, strain panel (AID 1159580);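 note: tested at 20 µM; growth read once vehicle control cultures reached saturation at 30 °C; 1 = growth at the plate median or of vehicle wells; lower values mean less growth of the strain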
Conditions: S. cerevisiae deletion strains, growth OD

Measured: normalized growth

CC(C1OC(C)(C)C(O)C1O)[C@@H]1CC[C@]2(C)C3=CCC4C(C)(C)C(=O)CC[C@]4(C)C3CC[C@@]12C (stereo partly drawn)
inactive: locus YAL013W, strain DEP1, active compounds read low 0.979 | locus YAL021C, strain ccr4, active compounds read low 1.02 | locus YAL026C, strain drs2, active compounds read low 0.987 | locus YAL030W, strain snc1, active compounds read low 1 | locus YBL061C, strain skt5, active compounds read low 0.978 | locus YBR009C, strain hhf1, active compounds read low 0.946 | locus YBR021W, strain FUR4, active compounds read low 1.06 | locus YBR023C, strain chs3, active compounds read low 0.985 | locus YBR171W, strain sec66, active compounds read low 0.985 | locus YBR229C, strain ROT2, active compounds read low 1.02 | locus YBR231C, strain swc5, active compounds read low 0.971 | locus YBR279W, strain paf1, active compounds read low 0.995 | locus YCL011C, strain gbp2, active compounds read low 0.981 | locus YCL016C, strain dcc1, active compounds read low 0.989 | locus YCL029C, strain bik1, active compounds read low 1.01 | locus YCL061C, strain MRC1, active compounds read low 0.995 | locus YCL069W, strain vba3, active compounds read low 0.994 | locus YCR088W, strain abp1, active compounds read low 1 | locus YDL005C, strain med2, active compounds read low 0.968 | locus YDL035C, strain GPR1, active compounds read low 0.931 | locus YDL040C, strain nat1, active compounds read low 0.976 | locus YDL074C, strain BRE1, active compounds read low 0.845 | locus YDL101C, strain DUN1, active compounds read low 0.989 | locus YDL134C, strain PPH21, active compounds read low 0.951 | locus YDL192W, strain arf1, active compounds read low 0.983 | locus YDR001C, strain nth1, active compounds read low 0.999 | locus YDR069C, strain doa4, active compounds read low 0.985 | locus YDR101C, strain arx1, active compounds read low 0.973 | locus YDR137W, strain rgp1, active compounds read low 1.02 | locus YDR159W, strain sac3, active compounds read low 0.898 | locus YDR162C, strain NBP2, active compounds read low 0.958 | locus YDR195W, strain ref2 1.05 | locus YDR297W, strain sur2, active compounds read low 0.981 | locus YDR318W, strain mcm21, active compounds read low 1 | locus YDR334W, strain swr1, active compounds read low 0.987 | locus YDR335W, strain msn5, active compounds read low 0.999 | locus YDR388W, active compounds read low 1.03 | locus YDR392W, strain spt3, active compounds read low 0.838 | locus YDR502C, strain sam2, active compounds read low 0.989 | locus YEL003W, strain gim4, active compounds read low 0.937 | locus YEL037C, strain rad23, active compounds read low 0.983 | locus YEL061C, strain CIN8 (second series), active compounds read low 0.99 | locus YER015W, strain faa2, active compounds read low 0.992 | locus YER016W, strain bim1, active compounds read low 0.99 | locus YER110C, active compounds read low 1.03 | locus YER111C, strain swi4, active compounds read low 0.999 | locus YER155C, strain BEM2 (second series), active compounds read low 0.924 | locus YER155C, strain BEM2, active compounds read low 1.07 | locus YER167W, strain BCK2, active compounds read low 1.01 | locus YFR010W, strain ubp6, active compounds read low 0.973 | locus YGL078C, strain dbp3, active compounds read low 1.03 | locus YGL086W, strain mad1, active compounds read low 1.03 | locus YGL167C, strain pmr1, active compounds read low 0.977 | locus YGL173C, strain kem1, active compounds read low 0.976 | locus YGL227W, strain vid30, active compounds read low 0.99 | locus YGL240W, strain doc1, active compounds read low 0.896 | locus YGL248W, strain PDE1, active compounds read low 0.97 | locus YGL253W, strain hxk2, active compounds read low 0.922 | locus YGR078C, strain PAC10, active compounds read low 0.91 | locus YGR135W, strain pre9, active compounds read low 1.01 | locus YGR252W, strain gcn5, active compounds read low 0.77 | locus YHR013C, strain ard1, active compounds read low 0.966 | locus YHR027C, strain rpn1, active compounds read low 1.02 | locus YHR079C, strain IRE1 (second series), active compounds read low 1.03 | locus YHR094C, strain hxt1, active compounds read low 1.03 | locus YHR129C, strain ARP1, active compounds read low 1 | locus YHR142W, strain chs7, active compounds read low 0.919 | locus YHR200W, strain rpn10, active compounds read low 1.01 | locus YIL066C, strain RNR3, active compounds read low 0.887 | locus YIL073C, strain SPO22, active compounds read low 0.99 | locus YIL125W, strain kgd1, active compounds read low 1.03 | locus YIR030C, strain dcg1, active compounds read low 1.04 | locus YJL092W, strain hpr5, active compounds read low 1 | locus YJL095W, strain BCK1 (second series), active compounds read low 1 | locus YJL095W, strain BCK1, active compounds read low 0.904 | locus YJL115W, strain asf1, active compounds read low 0.985 | locus YJL129C, strain trk1, active compounds read low 0.949 | locus YJL134W, strain LCB3, active compounds read low 1.04 | locus YJL154C, strain vps35, active compounds read low 1.01 | locus YJL164C, strain tpk1, active compounds read low 0.983 | locus YJL166W, strain qcr8, active compounds read low 0.917 | locus YJL168C, strain set2, active compounds read low 1.03 | locus YJL187C, strain SWE1 (second series), active compounds read low 0.958 | locus YJL187C, strain SWE1, active compounds read low 0.999 | locus YKL068W, active compounds read low 1.02 | locus YKL085W, strain MDH1 (second series), active compounds read low 1.05 | locus YKL085W, strain MDH1, active compounds read low 1.05 | locus YKL160W, strain elf1, active compounds read low 0.972 | locus YKL190W, strain CNB1, active compounds read low 1.03 | locus YKR001C, strain vps1, active compounds read low 1.01 | locus YKR026C, strain gcn3, active compounds read low 0.996 | locus YKR091W, strain srl3, active compounds read low 0.995 | locus YLL001W, strain dnm1, active compounds read low 1 | locus YLL026W, active compounds read low 0.997 | locus YLL041C, strain sdh2, active compounds read low 0.992 | locus YLR027C, strain aat2, active compounds read low 0.973 | locus YLR039C, strain RIC1, active compounds read low 1.06 | locus YLR058C, strain SHM2, active compounds read low 0.987 | locus YLR102C, strain apc9, active compounds read low 1.03 | locus YLR221C, strain rsa3, active compounds read low 0.936 | locus YLR258W, strain gsy2, active compounds read low 0.983 | locus YLR262C, strain YPT6 (second series), active compounds read low 0.979 | locus YLR262C, strain YPT6, active compounds read low 1.06 | locus YLR268W, strain sec22, active compounds read low 0.94 | locus YLR342W, strain FKS1, active compounds read low 0.923 | locus YLR357W, strain rsc2, active compounds read low 0.947 | locus YLR370C, strain arc18, active compounds read low 0.988 | locus YLR371W, strain rom2, active compounds read low 1.03 | locus YLR384C, strain iki3, active compounds read low 0.991 | locus YML016C, strain PPZ1, active compounds read low 1.03 | locus YML032C, strain rad52, active compounds read low 0.956 | locus YML120C, strain ndi1, active compounds read low 0.995 | locus YML124C, strain tub3, active compounds read low 1.04 | locus YMR058W, strain fet3, active compounds read low 0.978 | locus YMR078C, strain ctf18, active compounds read low 1.02 | locus YMR125W, strain sto1, active compounds read low 1.01 | locus YMR129W, active compounds read low 0.996 | locus YMR205C, strain PFK2, active compounds read low 0.95 | locus YMR223W, strain ubp8, active compounds read low 0.987 | locus YMR231W, strain pep5, active compounds read low 0.949 | locus YMR307W, strain GAS1, active compounds read low 0.775 | locus YNL067W, strain RPL9B, active compounds read low 0.999 | locus YNL153C, strain GIM3, active compounds read low 0.97 | locus YNL209W, strain ssb2, active compounds read low 0.995 | locus YNL248C, strain rpa49, active compounds read low 0.973 | locus YNL250W, strain rad50, active compounds read low 1.04 | locus YNL271C, strain bni1, active compounds read low 1.02 | locus YNL298W, strain CLA4, active compounds read low 0.973 | locus YNL307C, strain MCK1, active compounds read low 0.942 | locus YNL322C, strain KRE1 (second series), active compounds read low 0.975 | locus YNL322C, strain KRE1, active compounds read low 1.04 | locus YNR049C, strain mso1, active compounds read low 0.982 | locus YNR052C, strain pop2, active compounds read low 1.01 | locus YOL006C, strain TOP1, active compounds read low 0.88 | locus YOL012C, strain htz1 0.776 | locus YOL147C, strain pex11, active compounds read low 0.999 | locus YOR001W, strain rrp6, active compounds read low 0.97 | locus YOR061W, strain CKA2, active compounds read low 1.01 | locus YOR069W, strain VPS5, active compounds read low 1.03 | locus YOR070C, strain gyp1, active compounds read low 0.997 | locus YOR080W, strain dia2, active compounds read low 0.979 | locus YOR083W, strain WHI5, active compounds read low 0.972 | locus YOR106W, strain vam3, active compounds read low 0.961 | locus YOR136W, strain idh2, active compounds read low 1.01 | locus YOR144C, strain elg1, active compounds read low 1.01 | locus YOR265W, strain rbl2, active compounds read low 0.991 | locus YOR270C, strain vph1, active compounds read low 0.821 | locus YOR290C, strain snf2, active compounds read low 0.942 | locus YOR316C, strain cot1, active compounds read low 1.03 | locus YPL051W, strain arl3, active compounds read low 0.94 | locus YPL078C, strain atp4, active compounds read low 1 | locus YPL106C, strain sse1, active compounds read low 1.08 | locus YPL240C, strain hsp82, active compounds read low 0.991 | locus YPR119W, strain clb2, active compounds read low 1.04 | locus YPR141C, strain kar3, active compounds read low 1.04 | locus YPR163C, strain tif3, active compounds read low 0.965 | locus YPR167C, strain met16, active compounds read low 1.03 | strain wtn01, active compounds read low 0.956
active: locus YLR320W, strain mms22, active compounds read low 0.877 | locus YLR418C, strain cdc73, active compounds read low 0.79 | locus YNL071W, strain lat1, active compounds read low 0.906 | locus YNL233W, strain BNI4, active compounds read low 0.867 | locus YOR184W, strain ser1, active compounds read low 0.868
